About 50 (0.07%) of roughly 69,000 compounds showed an effect of 50% or more. What follows is part of a selection rich in strong results, with near analogues and random picks from the rest.

In this experiment the target is Lysine--tRNA ligase (Plasmodium falciparum (isolate 3D7)) (UniProt Q8IDJ8). Nature of the experiment: Pf-KRS-1 (Lysyl-RNA Synthetase-1, KRS-1, cytosolic KRS) from Plasmodium falciparum. Inhibitor assay, 384 well plate, luminescence read. It counts as functional. Set-up: scale not given: in the data most compounds retested in dose-response had high values. The following applies: 30 µM.
Sequence of Lysine--tRNA ligase (Plasmodium falciparum (isolate 3D7)) (Q8IDJ8 1-583): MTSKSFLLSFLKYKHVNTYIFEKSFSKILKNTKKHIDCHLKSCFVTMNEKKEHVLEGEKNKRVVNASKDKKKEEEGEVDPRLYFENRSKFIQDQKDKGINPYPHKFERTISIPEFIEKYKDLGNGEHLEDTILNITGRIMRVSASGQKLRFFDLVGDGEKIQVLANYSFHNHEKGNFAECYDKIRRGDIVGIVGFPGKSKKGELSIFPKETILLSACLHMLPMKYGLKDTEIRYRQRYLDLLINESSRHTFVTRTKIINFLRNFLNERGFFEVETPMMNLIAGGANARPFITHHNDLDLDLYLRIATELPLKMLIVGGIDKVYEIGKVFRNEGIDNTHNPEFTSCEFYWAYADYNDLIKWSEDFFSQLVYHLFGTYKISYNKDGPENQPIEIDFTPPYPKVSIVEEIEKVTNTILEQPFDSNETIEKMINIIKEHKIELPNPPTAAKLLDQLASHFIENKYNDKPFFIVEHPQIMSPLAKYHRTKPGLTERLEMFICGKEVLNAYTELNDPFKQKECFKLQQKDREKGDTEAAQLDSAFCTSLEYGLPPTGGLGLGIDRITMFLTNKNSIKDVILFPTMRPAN
For `CCOCC(=O)N1CC[C@@H]2O[C@@H](C)C[C@H]2C1`, the Percent Effect is 2.15%.
The same measure for `COCCN1C[C@H]2CCC[C@@H](CNc3ncccn3)[C@H]2C1`: 5%.
As for `COc1ccc(CN2C[C@@H]3COC[C@@H](CC(=O)N4CCCC4)[C@@H]3C2)cc1`, the figure is 4.49%; as for `Cc1cc(CN2CCc3cncnc3C2)no1`, 8.95%; as for `CCOc1cccc(C2CC(=O)NCc3nc(N4CCCC4)sc32)c1` (configuration not stated), 1.45%.
Regarding `CCn1nc2c(cc1=O)CN(CC1CCCCO1)CC2` (configuration not stated), the Percent Effect is -3.92%.
As for `COc1ccc(CNC(=O)Nc2ccc(=O)n(C)c2)cc1`, the Percent Effect is 77.6%.
`CCCn1cc(NC(=O)c2ccc(NC(=O)NC3CC3)cc2)ccc1=O`: the Percent Effect was 3.05%.
The same measure for `OC1CN(c2nc3c(C(F)(F)F)cccc3s2)C1`: -2.21%; for `CCOCC1CN(Cc2ccc(OC)cc2)Cc2nn(C)cc21` (configuration not stated): -4.8%.
The same measure for `Cn1cc(NC(=O)N2CCCC2c2ccccn2)ccc1=O` (configuration not stated): 78.9%; for `COCc1cnc2n1CCN(C(=O)c1ccc3ccccc3n1)C2C` (configuration not stated): 10.7%.
As for `CCC(=O)N1CC[C@H]2C(=O)N(Cc3ccc(OC)cc3)CCO[C@H]2C1`, the figure is 4.55%; as for `COc1ccc(C2CCCN2c2nnc(C)s2)c(OC)c1` (configuration not stated), -1.09%; as for `Fc1cnc(N2CCO[C@H]3CN(CC4CCC4)C[C@H]32)nc1`, -1.14%.
For the compound `CO[C@H]1CC[C@H]2[C@H]1OCCN2C(=O)CC1=CCCCC1`, the Percent Effect is 18.1%.
The same measure for `COc1cccc(CNCc2ccnc(N3CCOCC3)c2)c1OC`: 5.86%; for `COCC(=O)N1CC[C@H]2[C@H]1CCN2CC(C)C`: 7.19%.
On to `CNC(=O)[C@@H]1COC[C@H]2CN(C(=O)COc3ccccc3)C[C@H]21`, for which the Percent Effect is 5.31%.
With `Cn1cccc1C(=O)N1C[C@H](OCC2CCOCC2)[C@H]2COC[C@H]21`, the Percent Effect turned out to be 3.49%.
The same measure for `COc1ncccc1C(=O)N1C[C@@H]2COC[C@]2(CN(C)C)C1`: -2.56%.
As for `O=C(Nc1ccccc1)[C@H]1C[C@@H]2CN(S(=O)(=O)c3ccccc3)C[C@H]1O2`, the figure is 1.2%; as for `CC(NC(=O)C1=NN(C)C(=O)CC1)c1ccc(Cl)cc1Cl` (configuration not stated), 57.8%; as for `CNc1nc2c(s1)C(c1cccc(F)c1F)CC(=O)N2` (configuration not stated), 50.5%.
In the case of `Cc1ccc(S(=O)(=O)N2C[C@@H]3C[C@@H](NC(=O)C(C)(C)C)[C@@H]3C2)cc1`, the Percent Effect is 6.48%.
As for `COC(=O)c1ccc2ccn(CC3COCCO3)c(=O)c2c1` (configuration not stated), the Percent Effect was determined as 26.4%.
On to `Cc1ccoc1C(=O)N1CC[C@H]2OCC[C@@]2(COCc2ccncc2)C1`, for which the Percent Effect came out at 6.75%.
The same measure for `Cc1ncncc1C(=O)N1C[C@H]2CC[C@@H]1CN(C(=O)c1ccncc1)C2`: 4.91%; for `N#Cc1cc2c(=O)n(CC(O)C(F)(F)F)ccc2[nH]c1=O` (configuration not stated): 27.3%.
As for `CN1C(=O)CO[C@H]2CCN(C(=O)Cc3ccc4c(c3)CCCC4)CC[C@@H]21`, the figure is 0.27%; as for `O=C(Nc1cnccn1)[C@H]1C[C@H]2OCC[C@H]2N(c2ncc(F)cn2)C1`, 11.9%; as for `CC1CCC(N2Cc3nc(N)ncc3C2=O)CC1` (configuration not stated), 73.8%.
As for `CNC(=O)N1CC[C@H]2N(C)CC[C@@]2(C(=O)N2CCOCC2)CC1`, the figure is 5.59%.
In the case of `CNc1nc2c(s1)C(c1ccccc1Cl)CC(=O)N2` (configuration not stated), the Percent Effect was determined as 84.5%.
The same measure for `CC(C)C1CCCN1C(=O)Nc1ccc(=O)n(C)c1` (configuration not stated): 81%; for `CC(C)C(=O)N1CCN(C(=O)c2cc(C(C)C)no2)[C@H]2CS(=O)(=O)C[C@H]21`: 2.34%; for `O=C1CO[C@H]2CN(C3CCOCC3)C[C@H]2N1Cc1ccccn1`: 2.85%.
Turning to `Nc1nc2c(s1)C(c1c(F)cccc1Cl)CC(=O)N2` (configuration not stated), the Percent Effect turned out to be 41.6%.
Regarding `Cc1noc([C@H]2CC[C@@H]3[C@@H](CCN3S(C)(=O)=O)O2)n1`, the Percent Effect came to 4.83%.
As to `O=C1CC(c2ccccc2C(F)(F)F)c2sc(N3CCOCC3)nc2N1` (configuration not stated), the Percent Effect worked out at 82.6%.
As for `O=C(c1ccc(=O)[nH]n1)N1CCCC1C1CCCC1` (configuration not stated), the figure is 9.62%.
On to `CC/C=C(\C)CN1CCC(CNC(=O)c2c[nH]c(=O)c(Cl)c2)C1` (configuration not stated), for which the Percent Effect turned out to be -1.78%.
In the case of `Cc1cccc(NC2CCc3c2[nH]c(=O)n(C2CCCCC2)c3=O)c1C` (configuration not stated), the Percent Effect was 32.2%.
In the case of `CCOCC1CN(Cc2ccc(OC)cc2)Cc2nn(CC3CC3)cc21` (configuration not stated), the Percent Effect is 60.3%.
As for `O=C([C@H]1CN(Cc2cccnc2)C[C@H]2OCC[C@@H]12)N1CCCO1`, the figure is 2.79%; as for `COc1ccc(C2CC(=O)Nc3c2cnn3C)cc1` (configuration not stated), -3.99%.
The same measure for `Cc1cccc(S(=O)(=O)N2CC[C@H]3[C@H]2CCN3c2ncccn2)c1`: 1.51%; for `Cc1cccc(CN2C[C@H](NS(C)(=O)=O)[C@@H]3OCCC[C@@H]32)n1`: 0.332%.
The same measure for `CS(=O)(=O)N1C[C@@H]2COC[C@@H](CC(=O)N3CCCCO3)[C@@H]2C1`: -2.78%; for `COc1cccc(CN2C[C@@H]3COC[C@]3(CNC(=O)C3CC3)C2)c1`: 4.5%.
On to `COC[C@@]12CC[C@@H](N3CCOCC3)C[C@H]1CCN(c1nc(CO)cs1)C2`, for which the Percent Effect is 10.3%.
As for `Cc1ncsc1CN1C[C@H]2OCC[C@H]2[C@H](C(=O)NCC2CC2)C1`, the figure is 0.98%; as for `CC(C)SCCn1ccc2[nH]c(=O)c(C#N)cc2c1=O`, 48.5%; as for `O=c1c(CN2CCCCC2)coc2ccc(Cl)cc12`, 62.1%.
Take `COCCN1CCO[C@H]2CN(Cc3cccc(C)n3)C[C@H]21`: the Percent Effect came out at 2.71%.
As for `COc1cccc(C2SCC(=O)Nc3n[nH]cc32)c1OC(C)C` (configuration not stated), the figure is 1.84%.
Consider `COc1cccc(CNc2nc(N3CCOCC3)ns2)c1OC`, for which the Percent Effect worked out at -2.52%.
As to `Fc1ccccc1CN1C[C@@H]2OCCN(c3ncccn3)[C@@H]2C1`, the Percent Effect worked out at -1.46%.
As for `Cc1cccc(-c2noc(CN3CCc4nn(C)c(=O)cc4C3)n2)c1`, the figure is 68.9%; as for `Cn1nc2c(cc1=O)CN(Cc1nc(C3CC3)no1)CC2`, 8.16%.
`COCC(=O)N1C[C@@H](OCc2ccncc2)[C@@H]2OCCC[C@@H]21`: the Percent Effect is 0.763%.
As for `COCC(=O)N1C[C@H]2CCC[C@@]2(COC)C1`, the figure is 3.43%; as for `O=C1CO[C@@H]2CN(Cc3nccs3)C[C@H]2N1Cc1ccncc1`, 3.56%; as for `COCCn1cc(NC(=O)C(C)CCc2ccccc2F)ccc1=O` (configuration not stated), 34.2%.
As for `Cc1ncsc1CN1C[C@H](C(=O)N2CCCO2)[C@@H]2CCO[C@@H]2C1`, the figure is 0.217%.
As for `Cc1nnsc1CN1C[C@H]2CC[C@@H]1CN(Cc1ccccc1)C2`, the figure is 2.23%.
`O=C1CC(c2ccccc2Br)c2sc(N3CCOCC3)nc2N1` (configuration not stated): the Percent Effect amounted to 60.1%.
Take `CNc1nc2c(s1)C(c1cc(Cl)ccc1F)CC(=O)N2` (configuration not stated): the Percent Effect was determined as 44.9%.
As to `CN(Cc1ccco1)[C@@H]1CN(CC2CCOCC2)C[C@@H]2CCCO[C@@H]21`, the Percent Effect stood at -0.34%.
As for `CC(C)CN1Cc2nc(N)ncc2C1=O`, the Percent Effect came out at 91.2%.
As for `Cn1cc(NC(=O)N2CCCC2c2cccnc2)ccc1=O` (configuration not stated), the figure is 4.14%.
The same measure for `CCO[C@@H]1CC[C@H]2[C@H]1OCCN2Cc1ccoc1`: 2.1%.

Values taken from ChEMBL document CHEMBL3988442, “University of Dundee, Small-Polar-MMV Screening Library” (2021).
